Assay results from PubChem BioAssay (NCI).
The panel holds about 79,000 compounds, 15% with a hit somewhere; the sample as a whole holds those more often. Activity calls are given as the source filed them. No stated cut-off is given here; in the data, active means growth inhibition above about 70%; inactive means the rest.

Experiments:
[1] = NCI Yeast Anticancer Drug Screen. Data for the rad50 strain (AID 155);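 further: 0% = growth of vehicle-only cultures of the same strain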; details: S. cerevisiae rad50 strain growth inhibition, active compounds read high
Summary of the method: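 Cells are treated with compound, grown, and their growth is then scored against vehicle-only cultures of the same repair-deficient yeast strain.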

[2] = NCI Yeast Anticancer Drug Screen. Data for the mec2-1 strain (AID 157); details: S. cerevisiae mec2-1 strain, active compounds read high
Summary of the method: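 Compounds were applied to mec2-1 yeast cells. Their growth was then compared with that of vehicle-treated cultures to give growth inhibition.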

[3] = NCI Yeast Anticancer Drug Screen. Data for the sgs1 mgt1 strain (AID 161);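 further: 0% = growth of cultures given vehicle only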; details: S. cerevisiae sgs1 mgt1 strain, active compounds read high
Summary of the method: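 This yeast growth screen uses a strain with defined DNA-repair lesions; compound-treated growth is compared with vehicle-treated growth.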

[4] = NCI Yeast Anticancer Drug Screen. Data for the cln2 rad14 strain (AID 165);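 further: 0% = growth equal to vehicle treated cultures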; details: S. cerevisiae cln2 rad14 strain, active compounds read high
Summary of the method: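 Strain: cln2 rad14 yeast, altered in cell cycle control and DNA damage repair. Read-out: growth inhibition vs vehicle.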

[5] = NCI Yeast Anticancer Drug Screen. Data for the bub3 strain (AID 167); details: S. cerevisiae bub3 mutant strain, active compounds read high
Summary of the method: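 Part of a panel of yeast mutants defective in DNA damage repair or cell cycle regulation. Each strain is grown with compound, and inhibition is calculated relative to solvent-treated cultures.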

[6] = NCI Yeast Anticancer Drug Screen. Data for the mlh1 rad18 strain (AID 175); details: S. cerevisiae mlh1 rad18 strain growth inhibition, active compounds read high
Summary of the method: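 A repair-deficient yeast strain is exposed to test compound, and growth is scored relative to vehicle-treated controls.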

[7] = at 5.0 µM (retest, dose inferred, filed as 0.5)
[8] = at 50.0 µM (retest, dose inferred, filed as 5.0)

Measured: growth inhibition

COC(=O)c1ccc([N+](=O)[O-])o1
active: [1]; at 50.0 µM 70.7% | [3]; at 50.0 µM 76.8% | [5]; [8] 71% | [6]; at 50.0 µM 72.3%
inactive: [1]; [7] 7% | [1]; [8] 42% | [2]; [7] 7% | [2]; [8] 38% | [2]; at 50.0 µM 46.4% | [3]; [7] 4% | [3]; [8] 26% | [4]; [7] -5% | [4]; [8] 5% | [4]; at 50.0 µM 23.2% | [5]; [7] 0% | [5]; at 50.0 µM 62.1% | [6]; [7] 13% | [6]; [8] 56%

CC(C)(C)[Si](C)(C)OCC1OC(n2cnc3c(NC(=O)c4ccccc4)ncnc32)CC1O (stereo not given)
active: [4]; at 50.0 µM 77.6%
inactive: [1]; [7] 2% | [1]; [8] 4% | [1]; at 50.0 µM 10% | [2]; [7] -2% | [2]; [8] 4% | [2]; at 50.0 µM -28.8% | [3]; [7] -1% | [3]; [8] 6% | [3]; at 50.0 µM 3.25% | [4]; [7] -1% | [4]; [8] 2% | [5]; [7] -2% | [5]; [8] -4% | [5]; at 50.0 µM 10.5% | [6]; [7] -2% | [6]; [8] 4% | [6]; at 50.0 µM 32.5%

CC1=NOC(=O)/C1=C/c1ccc(Cl)c(Cl)c1
inactive: [1]; [7] -2% | [1]; at 50.0 µM 31.9% | [2]; [7] 10% | [2]; [8] 20% | [2]; at 50.0 µM 36.7% | [3]; [7] -11% | [3]; [8] 31% | [3]; at 50.0 µM 52.5% | [4]; [7] 8% | [4]; [8] 61% | [4]; at 50.0 µM 2.1% | [5]; [7] -3% | [5]; at 50.0 µM 33.9% | [6]; [7] -10% | [6]; [8] 45% | [6]; at 50.0 µM 43.1%
active: [1]; [8] 70% | [5]; [8] 71%

S=c1n(-c2ccc(Cl)cc2)c2nc3ccccc3nc(/c2=N\Nc2cc(Cl)ccc2Cl)n1-c1ccc(Br)cc1
inactive: [1]; [7] 2% | [1]; [8] 16% | [1]; at 50.0 µM 50.3% | [2]; [7] -9% | [2]; [8] -12% | [3]; [7] 0% | [3]; [8] 9% | [4]; [7] -6% | [4]; [8] -24% | [5]; [7] -6% | [5]; [8] 15% | [6]; [7] 1% | [6]; [8] 4% | [6]; at 50.0 µM 68%
active: [2]; at 50.0 µM 84.5% | [3]; at 50.0 µM 78% | [4]; at 50.0 µM 76% | [5]; at 50.0 µM 85.1%

O=C(c1ccccc1)c1[nH]c2ccccc2c(=O)c1-c1ccc([N+](=O)[O-])cc1
active: [1]; [8] 96% | [1]; at 50.0 µM 97.6% | [2]; [8] 98% | [2]; at 50.0 µM 97.5% | [3]; [8] 98% | [3]; at 50.0 µM 98.3% | [4]; [8] 97% | [4]; at 50.0 µM 97.6% | [5]; [8] 96% | [5]; at 50.0 µM 97.5% | [6]; [8] 94% | [6]; at 50.0 µM 98.3%
inactive: [1]; [7] -6% | [2]; [7] -9% | [3]; [7] -16% | [4]; [7] -13% | [5]; [7] -8% | [6]; [7] 3%

CC(=O)OCC1OC(SSc2ccccc2)C(OC(C)=O)C(OC(C)=O)C1OC(C)=O (stereo not given)
inactive: [1]; [7] -2% | [1]; [8] 13% | [1]; at 50.0 µM 59.4% | [2]; [7] -30% | [2]; [8] 69% | [2]; at 50.0 µM 44.6% | [3]; [7] 10% | [3]; [8] 7% | [3]; at 50.0 µM 58.1% | [4]; [7] -13% | [4]; [8] 5% | [4]; at 50.0 µM 45% | [5]; [7] -12% | [5]; [8] 8% | [5]; at 50.0 µM 8.5% | [6]; [7] -17% | [6]; at 50.0 µM 53.9%
active: [6]; [8] 73%

COc1ccc(/C=N/NS(=O)(=O)c2ccc(C)cc2)cc1
active: [1]; [8] 83% | [1]; at 50.0 µM 94.2% | [2]; [8] 97% | [3]; [8] 98% | [3]; at 50.0 µM 91.7% | [4]; [8] 96% | [5]; [8] 94% | [6]; [8] 98% | [6]; at 50.0 µM 97.3%
inactive: [1]; [7] 13% | [2]; [7] -5% | [2]; at 50.0 µM 67.9% | [3]; [7] 6% | [4]; [7] 18% | [4]; at 50.0 µM 45.4% | [5]; [7] 23% | [5]; at 50.0 µM 46.3% | [6]; [7] 46%

CN1CC[C@@H](c2ccccc2)[C@@H](O)C1
inactive: [1]; [7] 0% | [1]; [8] -11% | [1]; at 50.0 µM 6.3% | [2]; [7] 4% | [2]; [8] -4% | [2]; at 50.0 µM 12% | [3]; [7] 2% | [3]; [8] -10% | [3]; at 50.0 µM 49.1% | [4]; [7] -3% | [4]; [8] -11% | [4]; at 50.0 µM -1.15% | [5]; [7] 0% | [5]; [8] -3% | [5]; at 50.0 µM 3.5% | [6]; [7] -1% | [6]; [8] -29% | [6]; at 50.0 µM 9.55%

CCC[CH2][Sn]1([CH2]CCC)[O]CC([CH2][Sn]([c]2ccccc2)([c]2ccccc2)[c]2ccccc2)[O]1 (stereo not given)
active: [1]; [7] 100% | [1]; [8] 100% | [1]; at 50.0 µM 90.3% | [2]; [7] 97% | [2]; [8] 97% | [2]; at 50.0 µM 91.7% | [3]; [7] 99% | [3]; [8] 99% | [3]; at 50.0 µM 90.8% | [4]; [7] 99% | [4]; [8] 99% | [4]; at 50.0 µM 91.7% | [5]; [7] 97% | [5]; [8] 97% | [5]; at 50.0 µM 91.3% | [6]; [7] 98% | [6]; [8] 98% | [6]; at 50.0 µM 89%

CN1CC[N+](C)(Cc2ccc(C[N+]3(C)CC[N+](C)(Cc4ccc(CCl)cc4)CC3)cc2)CC1 (stereo not given)
inactive: [1]; [7] 2% | [2]; [7] 4% | [3]; [7] 2% | [4]; [7] -3% | [5]; [7] 1% | [6]; [7] 2%
active: [1]; [8] 97% | [1]; at 50.0 µM 99.2% | [2]; [8] 95% | [2]; at 50.0 µM 99.4% | [3]; [8] 83% | [3]; at 50.0 µM 99.4% | [4]; [8] 95% | [4]; at 50.0 µM 98.1% | [5]; [8] 98% | [5]; at 50.0 µM 99.5% | [6]; [8] 98% | [6]; at 50.0 µM 99.3%
